Experimental findings from PubChem BioAssay (NCATS) are described below.

Records with an inconclusive call do not appear. A number with no mark means an inactive call. The source made the active and inactive calls. The call rests on the fitted dose curve; in most records, active means well fitted curve in the direction sought with a large enough effect; inconclusive means small, poorly fitted or top-dose-only effect, or another doubt; inactive means no such curve, though single readings can be large; an effect the other way counts as inactive or inconclusive.

Assay [1] deals with Rap guanine nucleotide exchange factor 3 (Homo sapiens) (UniProt O95398). In words: Confirmatory qHTS for antagonist of cAMP-regulated guanine nucleotide exchange factor 3 (EPAC1) (AID 1645880). Further: nearly all actives have a fitted effect of over 55% in size. Further: potency means the concentration at half of the fitted maximal effect. The essentials:
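Nucleotide exchange uses 100 nM EPAC1, 250 nM RAP1B-BODIPY-GDP and 50 uM GDP, with compounds in a concentration-titration series. After 5 min at room temperature, fluorescence (480 nm ex/540 nm em) is read every 5 min for 30 min. Data are normalized to control ATA and DMSO.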
(In general: In qHTS, concentration-response curves come from the screen itself.)

For assay [2] the target is unchanged. Kind of assay: Confirmatory qHTS for agonist of cAMP-regulated guanine nucleotide exchange factor 3 (EPAC1) (AID 1645881). Further: nearly all actives have a fitted effect of over 75% in size. Further: potency means the concentration at half of the fitted maximal effect.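 On activation: EPAC1 catalysed release of BODIPY-GDP from Rap1B seen as fluorescence loss; 100% = effect of cAMP agonist control.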
Assay [3] has as its target Rap guanine nucleotide exchange factor 4 (Homo sapiens) (UniProt Q8WZA2). Kind of assay: Confirmatory qHTS for agonist of cAMP-regulated guanine nucleotide exchange factor 4 (EPAC2) (AID 1645884).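 Further: nucleotide exchange releases bodipy-GDP from Rap1 and this lowers its fluorescence; nearly all actives have a fitted effect of over 65% in size.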 Further: potency means the concentration at half of the fitted maximal effect. On activation: on the % scale 0 is the no-effect control and ±100 the full control effect.
Assay [4] has the same target. In words: Confirmatory qHTS for antagonist of cAMP-regulated guanine nucleotide exchange factor 4 (EPAC2) (AID 1645885). Further: nearly all actives have a fitted effect of over 25% in size. Further: potency means the concentration at half of the fitted maximal effect. On activity change, negative = inhibition: on the % scale 0 is the no-effect control and ±100 the full control effect.
In assay [5] the target is Rap guanine nucleotide exchange factor 3 (Homo sapiens) (UniProt O95398). Kind of assay: Counterscreen qHTS for antagonist of cAMP-regulated guanine nucleotide exchange factor 3 (EPAC1) (AID 1645888).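 Further: fluorescence loss as bound BODIPY-GDP is released from Rap1B; % of control where 0% means no effect.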 Put shortly:
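Rap1B–BODIPY-GDP (250 nM) with 50 uM GDP; compounds pin-transferred to 9.74 nM–152 uM final (activator) or from 7.32 nM upwards (inhibitor). Fluorescence Ex/Em 480/540 nm read at 5 and 30 min, then after adding cAMP or buffer, at room temperature.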
In general terms: Counterscreens check selectivity or assay interference.

Sequence of Rap guanine nucleotide exchange factor 4 (Homo sapiens) (Q8WZA2 whole entry, looked up): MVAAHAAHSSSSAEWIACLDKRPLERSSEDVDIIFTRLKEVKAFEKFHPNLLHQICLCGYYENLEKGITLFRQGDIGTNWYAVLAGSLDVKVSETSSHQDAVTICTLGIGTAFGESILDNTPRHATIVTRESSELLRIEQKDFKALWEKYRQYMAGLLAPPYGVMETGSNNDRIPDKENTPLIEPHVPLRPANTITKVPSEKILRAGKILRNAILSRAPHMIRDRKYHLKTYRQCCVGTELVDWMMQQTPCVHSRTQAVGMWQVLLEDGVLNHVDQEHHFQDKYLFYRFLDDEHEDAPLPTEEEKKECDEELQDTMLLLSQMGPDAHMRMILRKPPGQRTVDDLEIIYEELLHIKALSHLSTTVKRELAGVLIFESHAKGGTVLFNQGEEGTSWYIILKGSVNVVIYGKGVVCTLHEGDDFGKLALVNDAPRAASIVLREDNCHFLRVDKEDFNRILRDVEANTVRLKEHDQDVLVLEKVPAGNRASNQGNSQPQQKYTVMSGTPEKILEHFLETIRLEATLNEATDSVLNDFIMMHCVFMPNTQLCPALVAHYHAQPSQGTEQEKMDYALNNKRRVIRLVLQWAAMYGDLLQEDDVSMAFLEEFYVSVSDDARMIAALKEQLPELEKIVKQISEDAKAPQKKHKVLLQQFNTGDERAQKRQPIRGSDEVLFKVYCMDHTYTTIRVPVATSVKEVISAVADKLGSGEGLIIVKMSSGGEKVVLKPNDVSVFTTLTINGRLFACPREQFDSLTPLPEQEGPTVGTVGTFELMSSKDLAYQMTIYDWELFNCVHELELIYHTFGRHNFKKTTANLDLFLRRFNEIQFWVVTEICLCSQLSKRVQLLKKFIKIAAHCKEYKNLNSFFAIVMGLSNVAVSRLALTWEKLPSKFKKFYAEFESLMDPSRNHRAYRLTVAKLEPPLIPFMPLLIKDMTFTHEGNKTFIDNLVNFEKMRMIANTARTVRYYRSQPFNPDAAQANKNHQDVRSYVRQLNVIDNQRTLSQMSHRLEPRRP
Sequence of Rap guanine nucleotide exchange factor 3 (Homo sapiens) (O95398 whole entry, looked up): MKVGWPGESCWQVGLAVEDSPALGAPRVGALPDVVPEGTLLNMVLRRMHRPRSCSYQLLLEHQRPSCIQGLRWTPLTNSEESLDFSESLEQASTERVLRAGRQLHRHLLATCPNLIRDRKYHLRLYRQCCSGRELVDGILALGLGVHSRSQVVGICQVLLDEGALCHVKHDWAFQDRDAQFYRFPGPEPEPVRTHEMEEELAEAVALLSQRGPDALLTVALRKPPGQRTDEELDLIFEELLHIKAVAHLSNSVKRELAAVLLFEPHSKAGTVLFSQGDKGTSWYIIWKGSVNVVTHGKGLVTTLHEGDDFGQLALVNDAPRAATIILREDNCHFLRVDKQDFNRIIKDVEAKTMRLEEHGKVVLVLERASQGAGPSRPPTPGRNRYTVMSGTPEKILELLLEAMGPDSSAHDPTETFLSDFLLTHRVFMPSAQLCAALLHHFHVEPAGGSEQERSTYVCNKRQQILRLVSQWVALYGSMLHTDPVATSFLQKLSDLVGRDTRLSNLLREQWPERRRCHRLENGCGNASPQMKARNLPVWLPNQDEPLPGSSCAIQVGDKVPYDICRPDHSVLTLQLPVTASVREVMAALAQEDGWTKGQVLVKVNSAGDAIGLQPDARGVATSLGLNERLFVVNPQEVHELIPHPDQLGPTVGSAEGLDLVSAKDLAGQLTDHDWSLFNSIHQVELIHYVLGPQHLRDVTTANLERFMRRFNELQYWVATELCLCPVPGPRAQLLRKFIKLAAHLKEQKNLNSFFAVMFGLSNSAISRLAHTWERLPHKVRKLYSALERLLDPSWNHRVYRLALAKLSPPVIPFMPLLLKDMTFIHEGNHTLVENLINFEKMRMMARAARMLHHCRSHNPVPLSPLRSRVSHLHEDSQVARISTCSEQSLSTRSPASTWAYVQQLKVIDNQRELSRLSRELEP

As for `Cn1c(=O)c2c(-c3ccccc3Br)n(CCc3ccccc3)cc2n(C)c1=O`, the Potency entry in assay [1], in assay [2], in assay [3] and in assay [5] was “inactive” throughout. For the same molecule, the outcome in assay [4] was “inactive [at 12.7 µM]”.
For the molecule `CCCCCC(=O)Nc1ccc(C2C(=O)c3ccccc3C2=O)cc1`, the Potency entry in assay [1], in assay [2], in assay [3], in assay [4] and in assay [5] was “inactive” throughout.
In the case of `COC(CNC(=O)c1ccc2c3c(onc13)-c1ccccc1C2=O)OC`, the Potency result in assay [1], in assay [4] and in assay [5] was “inactive” throughout. In addition, the Potency in assay [2] is 50.1 µM (active); in assay [3], 100 µM (active).
Regarding `Cc1ccc(NC(=O)c2ccc(S(=O)(=O)N3CCCCCC3)cc2)nc1`, the Potency entry in assay [1], in assay [2] and in assay [4] was “inactive” in each case. The activation in assay [3] is 5.15% [at 17.1 µM, percent relative to cAMP agonist control]. Besides, the activity change, negative = inhibition in assay [5] is -5.55% [at 30.8 µM].
Turning to `Cc1nn(-c2ccccc2)c(N2CCCC2)c1/C=C1\N=C(c2ccc(OC(C)C)cc2)OC1=O`, the Potency result in assay [1], in assay [2], in assay [3], in assay [4] and in assay [5] was “inactive” throughout.
With `O=C1CNC(=O)c2c(nc3n2CCC3)N1`, the Potency result in assay [1], in assay [2], in assay [3], in assay [4] and in assay [5] was “inactive” in each case.
On to `CC1Cc2cc(/C=C3/SC(=S)NC3=O)ccc2O1` (stereo not given), for which the Potency in assay [1] was 30.1 µM (active). Also, the Potency result in assay [2], in assay [3], in assay [4] and in assay [5] was “inactive” in each case.
For `CSC1=NC2(CCN(C(=O)NC3CCCCC3)CC2)N=C1c1ccc(C)cc1`, the Potency result in assay [1], in assay [2], in assay [3], in assay [4] and in assay [5] was “inactive” each time.
As to `COc1cccc(NC(=O)CSc2nnc3[nH]c(=O)cc(-c4ccccc4)n23)c1`, the Potency entry in assay [1], in assay [2], in assay [3], in assay [4] and in assay [5] was “inactive” each time.
As for `OCc1cccc(-c2cnc3c(Nc4cccc(OC(F)(F)C(F)F)c4)nccn23)c1`, the Potency entry in assay [1], in assay [2] and in assay [4] was “inactive” in each case. The activation in assay [3] is -0.754% [at 17.1 µM, percent relative to cAMP agonist control]. Moreover, the activity change, negative = inhibition in assay [5] was 9.1% [at 30.8 µM].
As to `Cc1ccc(C(=O)c2cn(Cc3ccccc3)c3nc(C)ccc3c2=O)cc1`, the Potency result in assay [1], in assay [2], in assay [3], in assay [4] and in assay [5] was “inactive” each time.
Take `Nc1nc2c(ncn2[C@@H]2O[C@H](CNCc3ccccc3)[C@@H](O)[C@H]2O)c(=O)[nH]1`: the Potency entry in assay [1], in assay [2], in assay [3], in assay [4] and in assay [5] was “inactive” throughout.
For the molecule `COc1cc(/C=C2\SC(=S)N(NS(=O)(=O)c3ccccc3)C2=O)cc(OC)c1OC`, the Potency in assay [1] is 15.1 µM (active). The Potency entry in assay [2], in assay [3], in assay [4] and in assay [5] was “inactive” each time.
For `COc1cc(NC(=S)NCCC(c2ccccc2)c2ccccc2)cc(OC)c1`, the Potency result in assay [1], in assay [2] and in assay [4] was “inactive” each time. For the same molecule, the activation in assay [3] is 6.66% [at 17.1 µM, percent relative to cAMP agonist control]. In assay [5], the activity change, negative = inhibition was 11% [at 30.8 µM].
Regarding `Cc1nc2sc(C(c3cccs3)N3CCN(c4ccccc4)CC3)c(O)n2n1` (stereo not given), the Potency result in assay [1], in assay [2], in assay [3], in assay [4] and in assay [5] was “inactive” throughout.
`COc1ccc(S(=O)(=O)N2CCOC23CCN(S(=O)(=O)c2cccs2)CC3)cc1`: the Potency entry in assay [1], in assay [2] and in assay [4] was “inactive” each time. The activation in assay [3] is 4.26% [at 17.1 µM, percent relative to cAMP agonist control]. Besides, in assay [5], the activity change, negative = inhibition is -10.2% [at 30.8 µM].
`COc1ccc(OC)c(/C=C2\N=C(c3ccccc3)OC2=O)c1`: the Potency entry in assay [1], in assay [2], in assay [3], in assay [4] and in assay [5] was “inactive” throughout.
As for `COc1ccc(C(=O)c2c(-c3ccc(OC)cc3)oc3ccccc23)cc1`, the Potency entry in assay [1], in assay [2], in assay [3] and in assay [5] was “inactive” throughout. Further, the Potency in assay [4] is 15.1 µM (active).
Regarding `Cc1cccc(N2CCN(c3ccc(C(=O)O)cc3NC(=O)c3ccccc3F)CC2C)c1` (stereo not given), in assay [1], the Potency is 84.9 µM (active). Also, the Potency entry in assay [2], in assay [3] and in assay [5] was “inactive” each time. The outcome in assay [4] was “inactive [at 12.7 µM]”.
For `CCC(C)N(C(=O)COC(=O)C1CCN(S(=O)(=O)c2ccc(C)c(C)c2)CC1)C1CCS(=O)(=O)C1` (stereo not given), the Potency entry in assay [1], in assay [2], in assay [3], in assay [4] and in assay [5] was “inactive” throughout.
Take `COc1ccc(OC)c(-c2nc3c(C#N)c[nH]n3c2NC2CCCCC2)c1`: the Potency entry in assay [1], in assay [2], in assay [3] and in assay [5] was “inactive” each time. Moreover, in assay [4], the outcome is “inactive [at 12.7 µM]”.
Regarding `O=C(CSc1nnc(-c2cccnc2)n1CCc1ccccc1)NCc1ccccc1`, the Potency entry in assay [1], in assay [2] and in assay [4] was “inactive” each time. Moreover, the activation in assay [3] is 4.59% [at 17.1 µM, percent relative to cAMP agonist control]. Further, in assay [5], the activity change, negative = inhibition is -2.95% [at 30.8 µM].
